Screen size: about 340,000 compounds; about 1,700 (0.5%) were called active. The list comes from a sample in which actives are over-represented; it also holds similar structures and randomly drawn compounds. Unmarked numbers belong to inactive results. No stated cut-off is given here; in the data, active means inhibition above about 36%; inactive means the rest.

What is called inhibition is the change of the read-out against control, counted positive when it falls.

The target in this test is Serine protease HTRA1 (Homo sapiens) (UniProt Q92743). Kind of test: HTRA1 serine protease inhibitors, primary screen, biochemical, fluorescence polarization, HTS (AID 504803).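 Further: 0% = enzyme with DMSO and 100% = wells lacking enzyme.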 The note with it: recombinant HTRA1, FP-rhodamine activity-based probe, at 5.96 µM, stronger effect = higher value. For orientation: Polarisation of emitted light reports the rotation of a fluorescent probe.
Chain of Serine protease HTRA1 (Homo sapiens) (Q92743 whole entry, looked up): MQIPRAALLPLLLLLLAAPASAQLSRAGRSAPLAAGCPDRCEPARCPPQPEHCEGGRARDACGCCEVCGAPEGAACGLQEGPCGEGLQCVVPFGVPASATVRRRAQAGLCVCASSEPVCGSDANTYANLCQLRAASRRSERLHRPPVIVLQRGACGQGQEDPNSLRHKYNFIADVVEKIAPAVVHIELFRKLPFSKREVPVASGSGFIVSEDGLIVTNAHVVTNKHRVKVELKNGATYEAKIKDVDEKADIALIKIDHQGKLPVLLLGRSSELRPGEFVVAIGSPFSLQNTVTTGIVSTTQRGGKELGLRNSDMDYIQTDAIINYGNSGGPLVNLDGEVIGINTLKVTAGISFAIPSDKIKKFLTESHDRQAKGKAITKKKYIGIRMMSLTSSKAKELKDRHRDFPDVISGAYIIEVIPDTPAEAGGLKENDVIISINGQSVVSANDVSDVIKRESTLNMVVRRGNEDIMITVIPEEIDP
In the case of `c1ccc2[nH]c(-c3nc4ccccc4[nH]3)nc2c1`, the inhibition is 80.8% (active).

In the case of `Cc1cccc(N2CCN(c3ccc(NC(=O)/C=C\C(=O)O)cc3)CC2)c1`, the inhibition was 52% (active).

For the compound `CCCCN1C[C@H](c2ccc(Br)cc2)[C@@H](CC(=O)Nc2ccc(Br)cc2)C1=O`, the inhibition was -22.8%.

`COc1ccc(CNC(=O)/C(C#N)=C/c2cccc(OC)c2OC)cc1`: the inhibition is -5.58%.

Turning to `Oc1ccc(CNc2ccccc2O)cc1`, the inhibition was 52.1% (active).

`Oc1c(CN2CCCC2)cc(COCc2ccccc2)c2cccnc12`: the inhibition is 49.2% (active).

With `O=C(c1ccccc1)N1CCN(c2cc(-c3ccccc3)nc3cc(-c4cccc(Cl)c4)nn23)CC1`, the inhibition was -11.5%.

`Cc1ccc(Nc2ccccc2N)cc1`: the inhibition was 47.8% (active).

For the compound `O=C(C[C@H]1C[C@H]2c3cc(NS(=O)(=O)c4ccc(F)cc4)ccc3O[C@H]2[C@H](CO)O1)NCc1cc(F)ccc1F`, the inhibition was -9.74%.

Turning to `CN(C)c1ccc(N/C=C/C(=O)C(F)(F)F)cc1`, the inhibition is 38.7% (active).

Consider `Cc1cccc(N2CCN(C(=O)c3ccccc3NC(=O)C3CCCCC3C(=O)O)CC2)c1` (stereo not given), for which the inhibition is 2.87%.

For `O=C(NCCc1cccc(F)c1)C1CC(O)CN1C(=O)Nc1ccccc1` (stereo not given), the inhibition is 0.16%.

Turning to `C[n+]1ccc(/C=C/c2c[nH]c3ccccc23)cc1`, the inhibition was 2.74%.

As for `Cc1c(CCC(=O)O)c(=O)oc2c(C)c(OCc3ccccc3Cl)ccc12`, the inhibition is -1.83%.

Consider `CCOC(=O)c1c(NC(=O)COC(=O)c2ccc(S(=O)(=O)C(F)F)cc2)sc(C(=O)N(C)C)c1C`, for which the inhibition is -16.1%.

For `CCOc1c2ccc(C(=O)NCc3ccc(OC(F)(F)F)cc3)cc2nn1C`, the inhibition is -3.97%.

On to `CCN(CC)C(=O)C1=C(C)N(Cc2ccc(F)cc2)C(=O)C(CC(=O)NC2CCCC2)C1` (stereo not given), for which the inhibition was 1.89%.

On to `COc1ccc(Nc2ccc3ccccc3c2)cc1`, for which the inhibition was 24.9%.

Take `Cc1nc2ccccc2nc1CC(O)(c1ccccc1)c1ccccc1`: the inhibition was -14.1%.

For the compound `Cc1cc(/C=N/NC(=O)CC2(C)OCCO2)c(C)n1-c1ccc(Cl)c(Cl)c1`, the inhibition was 2.74%.

For the compound `Cc1ccc(C(=O)NC(C)C(c2cccs2)N2CCOCC2)cc1C` (stereo not given), the inhibition was 1.64%.

For the compound `COc1ccccc1-c1nc(C(F)(F)F)c(OC)o1`, the inhibition was -5.12%.

As for `CC(C)CC1C(=O)N(Cc2cn(CC3CCCCC3)nn2)CCS(=O)(=O)N1Cc1ccc(-c2ccc(Cl)cc2)cc1` (stereo not given), the inhibition is -45.3%.

For `Oc1ccc2ccccc2c1N=Nc1nccs1`, the inhibition is 44.7% (active).

`CC(C)[C@H](NC(=O)c1ccccc1F)C(=O)Nc1cccc(S(=O)(=O)N2CCOCC2)c1`: the inhibition is 0.83%.

`O=C(Nc1nnc(SCc2ccccc2Cl)s1)c1cccc([N+](=O)[O-])c1`: the inhibition is -3.08%.

With `Cc1ccc(-c2ccc(CN3C(C(C)C)C(=O)N(Cc4cn(CCC5OCCO5)nn4)CCS3(=O)=O)cc2)cc1` (stereo not given), the inhibition is -29.6%.

Turning to `Oc1c(CN2CCN(c3ccc(F)cc3)CC2)cc(Cl)c2cccnc12`, the inhibition was 50.4% (active).

`S=C(NCc1ccco1)NCc1ccccc1Cl`: the inhibition was -12.8%.

Take `Cc1noc(C)c1S(=O)(=O)N(C)C[C@H]1OCCCC[C@@H](C)Oc2ccc(NC(=O)CCCN(C)C)cc2C(=O)N([C@H](C)CO)C[C@@H]1C`: the inhibition was 1.73%.

In the case of `Nc1cc(C(=O)N2CCN(c3ccccc3Cl)CC2)ccc1N1CC2CC(C1)c1cccc(=O)n1C2` (stereo not given), the inhibition was 2.36%.

With `CSc1ncnc2c1ncn2CCCNCc1ccco1`, the inhibition was 8.47%.

Consider `Cc1ccc(-c2nc3ccc(Cl)cn3c2Cc2ccccc2)cc1`, for which the inhibition is -74.4%.

Turning to `COc1cc(OC)c(C(=O)Nc2ccc(N(C)C)cc2)cc1OC`, the inhibition is 5.76%.

With `CCCc1ccc(S(=O)(=O)N2CCN(C(=O)c3cc(C)on3)CC2)cc1`, the inhibition is -2.05%.

As for `O=C(N/N=C/c1ccc(O)c(O)c1)C1c2ccccc2Oc2ccccc21`, the inhibition is 68.8% (active).

On to `COc1ccc(-c2cc(C(=O)N/N=C/c3cccnc3)c3ccccc3n2)c(OC)c1`, for which the inhibition was -18%.

As for `O=C(CSc1ccc(Cl)cc1)NC1CC1`, the inhibition is 1.09%.

As to `CC1CCN(C(=O)CSc2nnc(-c3ccco3)n2N)CC1`, the inhibition is 2.17%.

As for `Cc1cc(C(=O)OCC(=O)N2c3ccccc3NC(=O)C2(C)C)c(C)n1-c1ccccc1`, the inhibition is -25.2%.

In the case of `Cc1ccc(NC(=O)c2ccco2)cc1`, the inhibition was 1.31%.

As for `COc1ccc(C=C2CCC3C(CCCC34OCCO4)C2=O)cc1` (stereo not given), the inhibition is -8.69%.

In the case of `O=S(=O)(NCCNS(=O)(=O)c1ccccc1)c1ccccc1`, the inhibition was 4.81%.

For the compound `Fc1ccccc1N=C1Nc2cccc3cccc1c23`, the inhibition was -6.03%.

For `Cc1noc(C)c1NC(=O)N(C)C[C@@H]1Oc2cc(Br)ccc2S(=O)(=O)N([C@@H](C)CO)C[C@H]1C`, the inhibition is 0.21%.

The values are drawn from PubChem BioAssay AID504803 (The Scripps Research Institute Molecular Screening Center, 2011).
